Measured values taken from PubChem BioAssay (NCI).
Several values for one entry are separate records, joined by “and”; a condition that tells them apart may be missing. Equal values may be shown once. The panel holds about 83,000 compounds, 20% with a hit somewhere; the sample as a whole holds those more often.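 Single-concentration screen, 48 h exposure, 96-well plates. Endpoint: percent growth. Below 10 = active.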 Activity calls are given as the source filed them.

Legend:
Assay in all cases: NCI-60 one-dose screen, 48 h (100 = growth as untreated, 0 = no growth, -100 = all killed)
Conditions in all cases: 10 µM unless noted
NCI-H23 lung = test system: NCI-H23 lung
NCI-H226 lung = test system: NCI-H226 lung
NCI-H322M lung = test system: NCI-H322M lung
HOP-62 NSCLC = test system: HOP-62 NSCLC
NCI-H460 lung = test system: NCI-H460 lung
HOP-92 NSCLC = test system: HOP-92 NSCLC
NCI-H522 lung = test system: NCI-H522 lung
A549/ATCC NSCLC = test system: A549/ATCC NSCLC
786-0 renal = test system: 786-0 renal
COLO 205 colon = test system: COLO 205 colon

Measured: growth

COc1ccc(CCNC(=S)NN)cc1OC
inactive: NCI-H23 lung 99.5% | NCI-H226 lung 106% | NCI-H322M lung 108% | HOP-62 NSCLC 117% | NCI-H460 lung 101% | HOP-92 NSCLC 94.8% | NCI-H522 lung 102% | A549/ATCC NSCLC 106% | 786-0 renal 109% | COLO 205 colon 112%

COc1ccc(CCl)c(C)c1OC
inactive: NCI-H23 lung 96.2% | NCI-H226 lung 95.8% | NCI-H322M lung 95.8% | HOP-62 NSCLC 104% | NCI-H460 lung 103% | HOP-92 NSCLC 86.1% | NCI-H522 lung 99.8% | A549/ATCC NSCLC 102% | 786-0 renal 106% | COLO 205 colon 109%

O=c1[nH]c(=S)[nH]n1C(=S)n1[nH]c(=S)[nH]c1=O
inactive: NCI-H23 lung 110% | NCI-H226 lung 85% | NCI-H322M lung 96.8% | HOP-62 NSCLC 97.2% | NCI-H460 lung 103% | HOP-92 NSCLC 82.2% | NCI-H522 lung 84.6% | A549/ATCC NSCLC 93.6% | 786-0 renal 106% | COLO 205 colon 111%

Cc1ccc(C(=O)c2ccc(C)cc2)cc1
inactive: NCI-H23 lung 95.9% and 98.3% | NCI-H226 lung 92.4% and 94.6% | NCI-H322M lung 97.2% and 94.3% | HOP-62 NSCLC 92.5% and 98.4% | NCI-H460 lung 101% and 105% | HOP-92 NSCLC 59.2% and 73.7% | NCI-H522 lung 89.3% and 93.6% | A549/ATCC NSCLC 87.9% and 101% | 786-0 renal 90.7% and 99.6% | COLO 205 colon 99.7%

NC(=O)Cc1nc(O)cc(=O)[nH]1
inactive: NCI-H23 lung 107% | NCI-H226 lung 99.1% | NCI-H322M lung 103% | HOP-62 NSCLC 81.6% | NCI-H460 lung 105% | HOP-92 NSCLC 91.7% | NCI-H522 lung 77% | A549/ATCC NSCLC 89.8% | 786-0 renal 98.4% | COLO 205 colon 108%

N#Cc1c(N)nc2c(c(-c3ccc(Cl)cc3)nn2-c2ccccc2)c1C#N
inactive: NCI-H23 lung 93.7% [100 µM] | NCI-H226 lung 97.1% [100 µM] | NCI-H322M lung 104% [100 µM] | HOP-62 NSCLC 96.1% [100 µM] | NCI-H460 lung 96.8% [100 µM] | HOP-92 NSCLC 90.8% [100 µM] | NCI-H522 lung 102% [100 µM] | A549/ATCC NSCLC 94.9% [100 µM] | 786-0 renal 72.2% [100 µM] | COLO 205 colon 117% [100 µM]

O=P(O)(O)OC1C(OP(=O)(O)O)C(OP(=O)(O)O)C(OP(=O)(O)O)C(OP(=O)(O)O)C1OP(=O)(O)O.[Cu+2] (stereo not given)
inactive: NCI-H23 lung 93.3% | NCI-H226 lung 98.8% | NCI-H322M lung 106% | HOP-62 NSCLC 114% | NCI-H460 lung 84.2% | HOP-92 NSCLC 106% | NCI-H522 lung 101% | A549/ATCC NSCLC 64.1% | 786-0 renal 114% | COLO 205 colon 111%

COC(=O)c1ccccc1Cl
inactive: NCI-H23 lung 103% | NCI-H226 lung 101% | NCI-H322M lung 97.4% | HOP-62 NSCLC 98.3% | NCI-H460 lung 106% | HOP-92 NSCLC 85.3% | NCI-H522 lung 102% | A549/ATCC NSCLC 99.4% | 786-0 renal 102% | COLO 205 colon 102%

Cc1ccc2cccc([N+](=O)[O-])c2n1
inactive: NCI-H23 lung 108% and 95% | NCI-H226 lung 101% | NCI-H322M lung 110% and 90.5% | HOP-62 NSCLC 103% and 95.1% | NCI-H460 lung 117% and 107% | HOP-92 NSCLC 123% and 96.2% | NCI-H522 lung 90.2% and 93.8% | A549/ATCC NSCLC 103% and 104% | 786-0 renal 118% and 98.3% | COLO 205 colon 104% and 106%

COC(=O)c1nc(N)nc(C(=O)OC)c1C(=O)c1cccc2ccccc12
inactive: NCI-H23 lung 101% | NCI-H226 lung 97.1% | NCI-H322M lung 109% | HOP-62 NSCLC 105% | NCI-H460 lung 139% | HOP-92 NSCLC 85.5% | NCI-H522 lung 101% | A549/ATCC NSCLC 107% | 786-0 renal 110% | COLO 205 colon 144%

CN(C)c1ccc(C(=N)c2ccc(N(C)C)cc2)cc1
inactive: NCI-H23 lung 56.4% and 41.9% | NCI-H226 lung 74.5% and 47.3% | NCI-H322M lung 58.1% and 60.9% | HOP-62 NSCLC 26.3% and 37.2% | HOP-92 NSCLC 32.5% and 27.5% | A549/ATCC NSCLC 32% and 24.2% | 786-0 renal 47.4% and 40.2% | COLO 205 colon 17.5% and 13.2%
9.11% (active) and 15.7% (inactive): NCI-H460 lung
-23.9% (active) and 17.8% (inactive): NCI-H522 lung
